Source: the supplement of paper PMC3334620
In all, about 33,000 sequences were measured (“E-score (-0.5 to 0.5)”: median about -0.043, highest 2% from about 0.37 on). The sample holds the highest values, similar sequences and a random draw of the others, so the mix is not that of the screen.

target: T1, Upc2 (UniProt Q12151); test: PBM E-score (8-mer binding enrichment) (E-score (-0.5 to 0.5)); higher = stronger / more preferred TF binding; details: protein concentration: 200 nM; construct: GST-full length
T1 sequence: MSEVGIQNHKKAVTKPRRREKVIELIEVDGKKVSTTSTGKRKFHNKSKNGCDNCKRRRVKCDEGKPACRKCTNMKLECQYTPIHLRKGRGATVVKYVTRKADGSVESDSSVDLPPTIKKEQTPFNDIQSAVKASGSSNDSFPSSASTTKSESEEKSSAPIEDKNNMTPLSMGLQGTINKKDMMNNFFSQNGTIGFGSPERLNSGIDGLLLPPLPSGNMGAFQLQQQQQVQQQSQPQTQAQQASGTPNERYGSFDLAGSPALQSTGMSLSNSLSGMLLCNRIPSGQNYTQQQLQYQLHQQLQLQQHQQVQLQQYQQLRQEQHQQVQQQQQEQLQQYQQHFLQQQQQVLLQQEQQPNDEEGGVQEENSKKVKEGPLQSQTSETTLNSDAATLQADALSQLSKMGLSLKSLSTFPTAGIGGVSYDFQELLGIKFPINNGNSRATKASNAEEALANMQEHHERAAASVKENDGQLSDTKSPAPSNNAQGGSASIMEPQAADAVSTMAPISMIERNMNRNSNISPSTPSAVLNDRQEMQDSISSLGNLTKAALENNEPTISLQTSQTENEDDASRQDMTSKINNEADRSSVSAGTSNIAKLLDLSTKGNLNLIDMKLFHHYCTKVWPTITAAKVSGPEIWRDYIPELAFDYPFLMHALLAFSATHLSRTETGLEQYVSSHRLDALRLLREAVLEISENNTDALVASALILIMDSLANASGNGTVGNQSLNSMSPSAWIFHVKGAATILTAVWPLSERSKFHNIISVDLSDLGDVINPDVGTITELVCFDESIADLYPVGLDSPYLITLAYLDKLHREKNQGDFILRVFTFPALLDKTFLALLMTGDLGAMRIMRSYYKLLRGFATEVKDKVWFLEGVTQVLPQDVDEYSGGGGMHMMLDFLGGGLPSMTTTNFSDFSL
Experimental: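 Universal 'all 10-mer' protein binding microarrays (Agilent AMADID 015681) probed with GST-tagged S. cerevisiae TFs (full-length or DBD) made by in vitro transcription/translation (PURExpress), about 100-200 nM. Bound TF was detected with fluorescent anti-GST. Each ungapped 8-mer (which stands for itself and its reverse complement) is scored by the PBM enrichment score (E-score), a modified Wilcoxon-Mann-Whitney statistic from -0.5 to +0.5, computed with the Universal PBM Analysis Suite. Scale: above 0.35 generally sequence-specific binding.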

| Sequence | PBM E-score |
| --- | --- |
| ACGAGGAC | 0.384 |
| GTATAGCA | 0.377 |
| CGGTACGA | 0.474 |
| CACCGTAC | 0.401 |
| AGTATATC | 0.0604 |
| AAAAAGTT | -0.0419 |
| ACTAAACC | 0.0385 |
| GGTTTAGA | -0.055 |
| GGATCTTA | 0.146 |
| ACACGACA | 0.221 |
| ATCGATGA | -0.0519 |
| CCCGTAGG | -0.0508 |
| AGTATGCC | -0.189 |
| CATTCGCA | 0.0275 |
| GCGAGGTA | 0.244 |
| CGAGCATA | 0.175 |
| TCCGTACA | 0.406 |
| ATACGACA | 0.477 |
| ACATTCGA | 0.0307 |
| GGTCTGCA | -0.156 |
| CTCGTAGA | 0.404 |
| ACCGTAAG | 0.185 |
| GTATAGAA | 0.345 |
| CAGAACGA | 0.399 |
| GGACGGGA | -0.0849 |
| ATACGGAA | 0.372 |

| Sequence | PBM E-score |
| --- | --- |
| ACCAGGAC | -0.0418 |
| ACCGACCG | 0.13 |
| ACGAAACT | 0.382 |
| ACTGTTCG | 0.16 |
| AAACCGTC | -0.0199 |
| CACGAAGC | 0.017 |
| ACAAACGA | 0.466 |
| CTCTCGTA | 0.453 |
| AGTAAAGC | -0.0204 |
| ATCCTTAC | -0.0381 |
| CATGGACA | -0.178 |
| AACGACTC | 0.401 |
| CGGGTACC | -0.158 |
| AACCTCGC | 0.0636 |
| GTACGACA | 0.468 |
| AAAGAAGG | -0.138 |
| CCGAGCCG | 0.106 |
| CGACGATA | 0.169 |
| ATTTCAGG | -0.0274 |
| ACTGCGCC | -0.147 |
| AATCGTAA | 0.368 |
| CGGGAGGA | -0.157 |
| CACGAATC | 0.0313 |
| GACGACTA | -0.171 |
| GTCTCGAA | -0.0265 |
| GACGTATC | 0.156 |

| Sequence | PBM E-score |
| --- | --- |
| CATTGCGA | -0.0248 |
| CGTAGTAG | 0.108 |
| CGGGGTCA | 0.117 |
| ACGATACT | 0.313 |
| TCAGAAAA | -0.153 |
| ACGAGCCT | 0.396 |
| TGTCGTAA | 0.433 |
| ATTCACGA | 0.0672 |
| ATGGCTCA | -0.1 |
| ATACATGC | 0.169 |
| CGCGTTCA | 0.242 |
| GGCACCAA | -0.0665 |
| ACCGTATA | 0.478 |
| ATTTAACC | -0.0686 |
| GGAACGTA | 0.282 |
| CCGACGTA | 0.225 |
| AACGAGTC | 0.414 |
| CACGAGCC | 0.0758 |
| GCAGTACC | -0.124 |
| GGATTTAC | 0.00936 |
| ATACGGCG | 0.43 |
| CGTGCACG | 0.134 |
| GGTCGCAC | 0.138 |
| GGTTACGA | 0.408 |
| TCAAACGA | 0.471 |
| CATTGGTA | -0.184 |

| Sequence | PBM E-score |
| --- | --- |
| AGACGGGG | -0.147 |
| CCCTTCGG | -0.0969 |
| AACGACAT | 0.432 |
| GATCGTAA | 0.396 |
| CAATAAGG | -0.351 |
| GGTCGTTA | 0.358 |
| AGAGGACG | -0.0919 |
| ACGTTAAA | 0.269 |
| GATCGTGC | 0.0519 |
| AACGACAC | 0.428 |
| AGATACGA | 0.454 |
| AACGTACC | 0.256 |
| ATCGTAGG | 0.165 |
| CGCCAGCA | -0.169 |
| CGACCGTC | -0.0557 |
| AGTATGCA | -0.3 |
| ACGACAGT | 0.37 |
| CTCCGTAA | 0.285 |
| CTACGACA | 0.311 |
| CGTACGGA | 0.382 |
| GGTTGCTA | -0.126 |
| GAAACGCA | -0.059 |
| CGTCGAAC | 0.0511 |
| GAAACGAC | 0.423 |
| AATCCAGG | 0.0108 |
| CTTTCGGA | -0.11 |

| Sequence | PBM E-score |
| --- | --- |
| ATCGTACA | 0.468 |
| AGTATACA | 0.149 |
| GCGGTACC | 0.0215 |
| GGTACACA | -0.235 |
| ATAACGAC | 0.159 |
| AGCTCGTC | 0.103 |
| CAACGAAA | 0.221 |
| CATCCTAC | -0.0778 |
| CCATACTA | -0.101 |
| CCGAACGG | 0.199 |
| ACGCATAA | 0.172 |
| CGCCGTAG | 0.0712 |
| CGTTCATC | 0.353 |
| ATGAGATG | -0.243 |
| AACGAGAT | 0.417 |
| GGTTGTAC | 0.154 |
| AACTTTGT | -0.172 |
| CGGGAACC | -0.12 |
| TCCTACGA | 0.256 |
| GTGAGAAC | -0.188 |
| AAAATAGG | -0.0506 |
| ACTCGACC | -0.0381 |
| CGTCGTCA | 0.055 |
| TCGCATCA | 0.209 |
| ACAAGCCC | -0.1 |
| AGTCGTTG | 0.0644 |

| Sequence | PBM E-score |
| --- | --- |
| TACAGCAA | 0.138 |
| AACGACCG | 0.403 |
| ATTTTTCG | 0.0906 |
| AGTTCGAA | 0.0491 |
| AGTTTAGA | -0.00847 |
| CATTTTTC | 0.0327 |
| CTCGAGCC | 0.135 |
| CCAAACGA | 0.476 |
| CTCCTATA | -0.0688 |
| GACGCCAA | -0.0565 |
| CTTAAAAG | -0.0494 |
| GTCTGGAA | -0.122 |
| TCCGTAGA | -0.0263 |
| ACCAGAAT | -0.00733 |
| TTTCCAAA | -0.0113 |
| ACCTCGTC | 0.0626 |
| CGTATACA | 0.474 |
| AAGAACGA | 0.408 |
| CTGCTACC | -0.161 |
| GATCTTAA | 0.159 |
| ATGTGAAC | 0.00151 |
| AGCGTATC | 0.166 |
| TACGAATA | 0.415 |
| GAGAACGA | 0.36 |
| GAAGGCGC | -0.132 |
| AGAGGCAC | -0.00593 |

| Sequence | PBM E-score |
| --- | --- |
| ATCGATTG | 0.0896 |
| TTATCCAA | 0.0246 |
| CGGCTGCC | -0.0671 |
| GCAGTATA | 0.219 |
| CGTACACC | 0.382 |
| ATTGTACA | -0.0603 |
| AGCCGTGG | -0.17 |
| ACCGAAGG | 0.0458 |
| AGTAAAAA | -0.0254 |
| GCCTTGAA | -0.189 |
| CGCCTGTA | -0.0476 |
| AGTGAGAC | -0.0557 |
| CGTTTACC | 0.449 |
| ACGTAAAA | 0.268 |
| ATACGACG | 0.483 |
| ACAAACGC | 0.225 |
| GTTGCAGA | -0.126 |
| GGTCTGAA | 0.0866 |
| ACTCGTCC | -0.141 |
| AGTCTATA | 0.0445 |
| AACGCGTT | 0.248 |
